Bioassay records as filed in PubChem BioAssay.
Only a selection was taken, and hits are over-represented in it overall.
ROC1-CUL1 inh: inhibitors of human ROC1-CUL1 ubiquitin ligase activity. E3 ubiquitin-protein ligase RBX1 (Homo sapiens) + Cullin-1 (Homo sapiens), P62877+Q13616. in vitro K48 di-Ub FRET, acceptor:donor ratio, 45 min. inhibition, % at 10 µM. 140,000 compounds, 0.6% hits; in the data active means inhibition above about 25%
Target sequence (P62877 whole entry, looked up): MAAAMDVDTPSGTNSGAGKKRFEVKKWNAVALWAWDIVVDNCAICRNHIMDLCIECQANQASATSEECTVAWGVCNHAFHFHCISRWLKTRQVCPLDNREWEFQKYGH
Target sequence (Q13616 whole entry, looked up): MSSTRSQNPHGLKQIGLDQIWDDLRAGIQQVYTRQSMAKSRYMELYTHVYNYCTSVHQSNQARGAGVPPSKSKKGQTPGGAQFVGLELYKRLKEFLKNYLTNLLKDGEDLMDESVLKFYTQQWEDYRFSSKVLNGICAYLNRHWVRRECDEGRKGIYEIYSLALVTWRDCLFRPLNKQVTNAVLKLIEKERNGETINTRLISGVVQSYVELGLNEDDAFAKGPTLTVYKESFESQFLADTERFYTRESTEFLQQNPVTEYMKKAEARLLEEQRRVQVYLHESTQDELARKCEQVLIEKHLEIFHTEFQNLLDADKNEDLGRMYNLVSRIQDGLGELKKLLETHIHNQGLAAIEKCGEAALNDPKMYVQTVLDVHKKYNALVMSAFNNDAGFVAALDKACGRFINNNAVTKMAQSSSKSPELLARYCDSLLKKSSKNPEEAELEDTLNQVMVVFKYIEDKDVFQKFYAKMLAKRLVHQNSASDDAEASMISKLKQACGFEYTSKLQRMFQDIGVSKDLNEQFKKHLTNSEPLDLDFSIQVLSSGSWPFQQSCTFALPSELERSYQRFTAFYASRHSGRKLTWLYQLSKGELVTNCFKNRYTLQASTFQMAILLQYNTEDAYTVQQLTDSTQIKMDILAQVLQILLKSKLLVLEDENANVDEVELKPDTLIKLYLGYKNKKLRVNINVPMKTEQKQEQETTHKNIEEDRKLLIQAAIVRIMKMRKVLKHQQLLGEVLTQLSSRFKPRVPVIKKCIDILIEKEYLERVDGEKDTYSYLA
An asterisk follows results filed as active.

SMILES | ROC1-CUL1 inh
Cc1ccc(OCCn2c(C)c(C=C3C(=O)NC(=S)NC3=O)c3ccccc32)c(C)c1 | 6
Cc1sc2ncnc(N3CCN(C)CC3)c2c1C | 3
CCN(C)CCc1c[nH]c2ccccc12 | -3
CCOC(=O)C1C2c3ccccc3O[C@]1(C)N=c1s/c(=C/c3ccc(OC)cc3)c(=O)n12 (some centres not stated) | -7
CCCCOC(=O)c1cc(-c2ccc(C=C3C(=O)NC(=O)NC3=O)o2)ccc1Cl | 98*
NC(=NC(=Nc1ccccc1)Nc1ccccc1)N[N+](=O)[O-] | 5
CCCc1ncc(CN2CCC3(CCCN(CC4CC4)C3)C2)cn1 (configuration not stated) | 4
Cc1cc(/C=C2\C(=O)NC(=S)N(c3cccc(Cl)c3Cl)C2=O)c(C)n1-c1cc(C(=O)O)cc(C(=O)O)c1 | 96*
COc1ccc(C=C2C(=O)NC(=S)NC2=O)cc1OC(=O)c1ccccc1 | 1
CN1C(=N)C(C#N)C2=C(CN(C)C(C)(C)C2)C1=S (configuration not stated) | 0
O=C1NC(=S)NC(=O)C12C(c1ccccc1)NC(=S)NC2c1ccccc1 (configuration not stated) | 35*
FC(F)(F)c1cccc(C(OCCN2CCCC2)c2ccccc2)c1 (configuration not stated) | 0
Cc1ccc(N2C(=O)/C(=C\c3ccc(-c4cccc(C(=O)O)c4)o3)C(=O)NC2=S)cc1 | 90*
COc1cc(C=C2C(=O)NC(=S)NC2=O)ccc1OCc1ccc(F)cc1 | -5
CCCc1noc(CN2CCCC(C(=O)c3ccccn3)C2)n1 (configuration not stated) | 6
CCCCCCCC1C(=O)NC(=S)N(c2ccccc2)C1=O (configuration not stated) | 8
CNC(=O)Oc1c(Br)cc2sc(=O)oc2c1Br | 34*
Cc1cc(C=C2C(=O)NC(=S)NC2=O)c(C)n1-c1cccc(C(F)(F)F)c1 | 26*
O=C1NC(=S)NC(=O)C1=Cc1ccc(O)c(O)c1 | 10
O=C1NC(=S)NC(=O)C1=Cc1cn(Cc2ccc(Cl)cc2Cl)c2ccccc12 | 1
COc1ccc(/C=C2\C(=O)C3CCN2CC3)c(OC)c1 | -3
O=c1[nH]c(O)c(N=Nc2ccc(O)cc2)c(=O)[nH]1 | 12
Cc1ccccc1-n1c(-c2ccncc2)nc2ccc(Cl)cc2c1=O | 7
CCN(CC)CCN1C(=O)NC(=O)C(CC)(CC)C1=O | -8
COc1ccc2nonc2c1[N+](=O)[O-] | -7
SMILES | ROC1-CUL1 inh
Cc1c(Cl)cccc1N1C(=O)/C(=C/c2cc(C)n(-c3ccc(C(=O)O)cc3)c2C)C(=O)NC1=S | 35*
N#CC1C(=N)Oc2c(c(=O)oc3ccccc23)C1c1ccccc1F (configuration not stated) | -3
COc1ccc(CNCCc2ccccc2)c(OC)c1OC | -8
O=C1O[C@@H]2CN(Cc3ccccn3)C[C@@H]2N1C1CCCC1 | 9
N#CC1C(=N)Oc2c(c(=O)sc3ccccc23)C1c1ccc(F)cc1 (configuration not stated) | 10
O=C1NC(=S)N(c2ccccc2)C(=O)/C1=C\c1ccc(OCc2ccccc2)c(C(=O)O)c1 | 10
CN(C)CCO/N=C1\CN2CCC1CC2 | 2
c1ccc2c(c1)CC1CNC2c2ccccc21 (configuration not stated) | 2
C/C(CCc1c[nH]c2ccccc12)=N/O | 3
COc1ccc(N2C(=O)/C(=C/c3cccn3-c3cccc(C(=O)O)c3)C(=O)NC2=S)c(OC)c1 | 63*
CC(C)(C)OC(=O)N1C2CCCC(=O)C1CC2 (configuration not stated) | 6
O=C(c1cn(Cc2ccccc2Cl)c2ccccc12)C(F)(F)F | -9
CC1=CC(=C2C(=O)NC(=O)NC2=O)C=C(C)N1c1ccc(C(=O)O)cc1 | -1
O=C1NC(=S)NC(=O)C1=Cc1c(Cl)cccc1Cl | 3
Cc1cc(C=C2C(=O)NC(=S)NC2=O)c(C)n1-c1ccc2c(c1)OCO2 | 52*
Cc1ccc(-n2c(-c3ccccc3O)nc3ccccc3c2=O)c(C)c1 | -8
COc1ccc(-n2cccc2C=C2C(=O)NC(=O)NC2=O)cc1 | 14
O=C1[C@@H]2C3CCC(O3)[C@H]2C(=O)N1CNc1ccc(Cl)c(Cl)c1 | 3
Cc1[nH]c2c(Br)cccc2c1CCN | 6
CC(=O)c1cc(OC(=O)N(C)C)cc(OC(=O)N(C)C)c1 | 7
CCOc1ccccc1/C=C1\C(=O)C2CCN1CC2 | 10
O=c1c2ccccc2nc(/C=C/c2ccc(O)cc2)n1-c1ccccc1Cl | 1
CCOc1ccc(C2=C(C=C3C(=O)NC(=O)NC3=O)C(c3ccccc3C)c3ccccc3O2)cc1 (configuration not stated) | 6
CC(C)(C)N1C(=O)NC(=O)/C(=C/c2c(Cl)cccc2Cl)C1=O | 26*
CN(C)C(=O)Oc1c(Br)cc(Br)c(OC(=O)N(C)C)c1Br | 9
O=C1CCCN1C(=O)c1ccccc1 | 1
OC(Cc1ccccc1)(Cc1ccccc1)C1CN2CCC1CC2 (configuration not stated) | -10
O=C(c1ccc2c3c(cccc13)CC2)C1CCCN(C2CCOCC2)C1 (configuration not stated) | 7
COC(=O)c1ccc(-n2c(C)cc(/C=C3\C(=O)NC(=S)N(c4cccc(Cl)c4Cl)C3=O)c2C)c(C)c1 | 31*
N#CC1C(=N)Oc2c(c(=O)oc3ccccc23)C1c1cccc([N+](=O)[O-])c1 (configuration not stated) | -4
